Inconclusive results are not listed. Where a call stands in place of a potency, no number is given. The source made the active and inactive calls. Calls come from the whole dose curve; as a rule, active = well fitted inhibition curve with a large enough effect; inconclusive = small, poorly fitted or top-dose-only effect; inactive = no such curve, though single readings can be large or run the other way.
Each compound was assayed against N-terminal Xaa-Pro-Lys N-methyltransferase 1 (Homo sapiens) (UniProt Q9BV86) (assay: qHTS Assay for Inhibitors of N-terminal methyltransferase 1 (NTMT1): ThioGlo3 Assay Confirmatory Screen, Round 1.). Conditions: NTMT1 SAHH-coupled ThioGlo3 fluorescence, 30 min; series mostly up to 56.8 µM.
Sequence of N-terminal Xaa-Pro-Lys N-methyltransferase 1 (Homo sapiens) (Q9BV86 whole entry, looked up): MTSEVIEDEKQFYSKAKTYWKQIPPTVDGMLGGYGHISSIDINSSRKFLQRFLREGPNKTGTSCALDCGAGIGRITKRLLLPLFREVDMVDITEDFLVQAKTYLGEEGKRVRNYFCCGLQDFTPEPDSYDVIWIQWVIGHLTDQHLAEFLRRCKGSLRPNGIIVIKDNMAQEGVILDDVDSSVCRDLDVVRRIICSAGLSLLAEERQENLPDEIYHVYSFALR
In short: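 Human NTMT1 at 125 nM was preincubated 1 min at room temperature with compounds at various concentrations or 1 uM RCC1-6 control. Substrate mix (100 uM SAM, 10 uM SAHH, 15 uM ThioGlo3) was added, and fluorescence (Ex 340/Em 450 nm) was read at start and after 30 min, normalized to background.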
`OC[C@@H]1O[C@@H](n2cnc3c(N[C@H]4CCC[C@@H]4O)ncnc32)[C@H](O)[C@H]1O` was tested, and the Potency was “inactive”.
`Nc1ncnc2c1ncn2C1CC(O)C(CO)O1` (stereo unspecified) was tested, and the Potency was “inactive”.
`Nc1nc(F)nc2c1ncn2[C@@H]1O[C@H](CO)[C@@H](O)[C@@H]1O` was tested, and the Potency was “inactive”.
In the case of `OCC1OC(n2cnc3c(=S)nc[nH]c32)C(O)C1O` (stereo unspecified), the Potency was 13.6 µM (active).
`COc1cc2nc(N(C)C)nc(NC3CC3)c2cc1OC` was tested, and the Potency was “inactive”.
With `Nc1ncnc2c1ncn2[C@@H]1O[C@H](CSCC[C@H](N)C(=O)O)[C@@H](O)[C@H]1O` the Potency was “inactive”.
For `COc1cc2c(NC3CCN(C)CC3)nc(N3CCCN(C)CC3)nc2cc1OCCCCN(C)C`, the Potency was 24.1 µM (active).
In the case of `COc1cc2nc(N3CCCCC3)nc(NC(C)C)c2cc1OC`, the Potency was 24.1 µM (active).
With `Nc1nc(Cl)nc2c1ncn2[C@@H]1O[C@H](CO)C(O)[C@H]1O` (stereo partly specified) the Potency was “inactive”.
With `COc1cc2c(NC3CCN(CC4CCCCC4)CC3)nc(N3CCCCCC3)nc2cc1OCCOCCN(C)C` the Potency was 27.1 µM (active).
In the case of `COc1cc2nc(N3CCN(C)CC3)nc(NC(C)C)c2cc1OC`, the Potency was 21.5 µM (active).
In the case of `Nc1ncnc2c1ncn2[C@@H]1O[C@H](COP(=O)(O)OP(=O)(O)OP(=O)(O)OP(=O)(O)OC[C@@H]2O[C@H](n3cnc4c(N)ncnc43)[C@@H](O)C2O)C(O)[C@H]1O` (stereo partly specified), the Potency was “inactive”.
For `COc1cc2c(NC3CCN(C(C)C)CC3)nc(N3CCCN(C)CC3)nc2cc1OCCCN1CCCC1`, the Potency was 24.1 µM (active).
For `Nc1ncnc2c1nc(Br)n2C1CC(O)C(CO)O1` (stereo unspecified), the Potency was “inactive”.
For `COc1cc2c(NC3CCN(C4CCCCC4)CC3)nc(N3CCCN(C)CC3)nc2cc1OCCCN1CCCCC1`, the Potency was 24.1 µM (active).
In the case of `COc1cc2nc(N3CCCCC3)nc(NC3CCN(Cc4ccccc4)CC3)c2cc1OC`, the Potency was 21.5 µM (active).
For `C[C@H](Cc1ccccc1)Nc1ncnc2c1ncn2[C@@H]1O[C@H](CO)C(O)[C@H]1O` (stereo partly specified), the Potency was “inactive”.
For `COc1cc2c(NC3CCN(C)CC3)nc(N3CCCN(C)CC3)nc2cc1OCCN(C)CCN(C)C`, the Potency was 27.1 µM (active).
In the case of `Nc1ncnc2c1nc(Cl)n2[C@@H]1O[C@H](CO)[C@@H](O)[C@@H]1O`, the Potency was “inactive”.
With `COc1cc2c(NC3CCN(C)CC3)nc(N3CCCN(C)CC3)nc2cc1OCCCCN` the Potency was 21.5 µM (active).
`CCN(c1cc(-c2ccc(CN3CCOCC3)cc2)cc(C(=O)NCc2c(C)cc(C)[nH]c2=O)c1C)C1CCOCC1` was tested, and the Potency was “inactive”.
With `COc1cc2c(NC3CCN(C)CC3)nc(N3CCCN(C)CC3)nc2cc1OCC1CCNCC1` the Potency was 24.1 µM (active).
`COc1cc2c(NC3CCN(C4CCCCC4)CC3)nc(N3CCCCCC3)nc2cc1OCCCN1CCCCC1` was tested, and the Potency was 24.1 µM (active).
In the case of `Nc1ncnc2c1ncn2[C@@H]1O[C@H](CO)C[C@@H]1O`, the Potency was “inactive”.
In the case of `COc1cc2c(NC3CCN(C(C)C)CC3)nc(N3CCCCCC3)nc2cc1OCCCN1CCCCC1`, the Potency was 24.1 µM (active).
`COc1cc2c(NC3CCN(C)CC3)nc(N3CCN(C)CC3)nc2cc1OCCCN(C)C` was tested, and the Potency was 24.1 µM (active).
For `CSc1nc(N)c2ncn([C@@H]3O[C@H](COP(=O)(O)OP(=O)(O)OP(=O)(O)O)C(O)[C@H]3O)c2n1` (stereo partly specified), the Potency was 21.5 µM (active).
For `CNC(=O)[C@H]1O[C@@H](n2cnc3c(NCc4ccc(N)cc4)ncnc32)[C@H](O)[C@@H]1O`, the Potency was “inactive”.
With `OCC1OC(n2cnc3c(NCc4ccco4)ncnc32)C(O)C1O` (stereo unspecified) the Potency was 19.2 µM (active).
`CCCC(=O)Nc1ncnc2c1ncn2[C@@H]1O[C@@H]2COP(=O)(O)O[C@H]2[C@H]1OC(=O)CCC` was tested, and the Potency was “inactive”.
For `CNC(=O)c1cnn(-c2nc(N)c3ncn([C@@H]4O[C@H](CO)[C@@H](O)[C@H]4O)c3n2)c1`, the Potency was “inactive”.
In the case of `COc1cc2c(NC3CCN(C)CC3)nc(N3CCN(C)CC3)nc2cc1OCCOCCN(C)C`, the Potency was 21.5 µM (active).
`Nc1ncnc2c1ncn2[C@@H]1O[C@H](COP(=O)(O)OP(=O)(O)OP(=O)(O)O)[C@@H](O)[C@H]1O` was tested, and the Potency was “inactive”.
`COc1cc2nc(N3CCN(C)CC3)nc(NC3CCN(C)CC3)c2cc1OC` was tested, and the Potency was 24.1 µM (active).
`O=S(=O)(O)c1ccc(Nc2ncnc3c2ncn3[C@@H]2O[C@H](CO)[C@@H](O)[C@H]2O)cc1` was tested, and the Potency was “inactive”.
For `C[S+](CCC(N)C(=O)O)CC1O[C@@H](n2cnc3c(N)ncnc32)C(O)C1O` (stereo partly specified), the Potency was “inactive”.

Reference: PubChem BioAssay AID1347142 (National Center for Advancing Translational Sciences (NCATS), 2019)
Note: nearly all actives have a fitted effect of over 80% in size.
Potency is the fitted concentration of half-maximal effect.
